According to PubChem BioAssay (NCI):
The panel holds about 83,000 compounds, 20% with a hit somewhere; the sample as a whole holds those more often.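 Testing used 96-well plates and a 48-hour single-concentration exposure. Example: -40 means 40% of the starting cells died.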 A number with no mark means an inactive call. Active and inactive are the calls of the source. The calls were made as follows: active = growth percent below 10; inactive = the rest.

Test system: MDA-MB-468 breast
Experiment: NCI-60 one-dose screen, 48 h (100 = growth as untreated, 0 = no growth, -100 = all killed)
Settings: 10 µM unless noted

**Q.** With `O=C(NO)c1ccc(NCc2csc3ccccc23)cc1` as the compound, how does the growth read?
**A.** 76.9%

**Q.** How did the growth turn out when `CCOC(=O)C1=C(C)Nc2nnc(Nc3ccccc3)n2C1c1ccccc1` (stereo not given) was run?
**A.** 68.4%

**Q.** `COc1ccc(-c2c(-c3cc(OC)c(OC)c(OC)c3)noc2N)cc1` was tested. Which growth did it give?
**A.** -5.06% (active)

**Q.** `COc1cc(-c2ncn(/C=C\c3nnco3)n2)cc(C(F)(F)F)c1` was tested. Which growth did it give?
**A.** -28.9% (active)

**Q.** For `C(=N\Nc1ccc2ccccc2n1)/c1ccccn1`, which growth is on record?
**A.** -27% (active)

**Q.** Which growth does the source give for `COc1ccc(N2CCN(C3=C(Cl)C(=O)c4ncccc4C3=O)CC2)cc1` here?
**A.** -57.8% (active)

**Q.** Which growth does the source give for `Nc1nc(N)c(N)c(Nc2ccc(CCO)cc2)n1` here?
**A.** 92.8%

**Q.** With `Cc1c(C(=O)NCCN2CCOCC2)cn2ncnc(Oc3ccc(NC(=O)Nc4ccc(Cl)c(C(F)(F)F)c4)cc3)c12` as the compound, how does the growth read?
**A.** -10.4% (active)

**Q.** For `O=C(O)c1cn(C2CC2)c2cc(N3CCN(C(=O)CN4C(=O)CSC4=O)CC3)c(F)cc2c1=O`, which growth is on record?
**A.** 96.4%

**Q.** For `Cc1c(C(=O)O[C@H]2[C@@H]3[C@H](C)CC[C@H]3[C@]3(C)O[C@@]2(C2CCCCC2)C[C@H]3OC(=O)CO)ccc2ccccc12`, which growth is on record?
**A.** 22.5%

**Q.** `Cc1cc(NCCCCNc2ccnc3cc(Cl)ccc23)nc(Nc2ccc(C(=O)N3CCCC3)cc2)n1` was tested. Which growth did it give?
**A.** -26.6% (active)

**Q.** Which growth does the source give for `NC(=O)c1cc(Cl)ccc1NC(=O)COc1ccccc1` here?
**A.** 21%

**Q.** `CCOc1ccc2nc(NC(=O)c3ccc(C(F)(F)F)cc3)sc2c1` was tested. Which growth did it give?
**A.** 111%

**Q.** With `C=CCCCCCCCCCOC(C)=O` as the compound, how does the growth read?
**A.** 105%

**Q.** With `COc1ccc(N2CCN(Cc3cc(C(=O)/C=C/c4c[nH]c5ccccc45)ccc3O)CC2)cc1` as the compound, how does the growth read?
**A.** 99.5%

**Q.** `CS(=O)(=O)c1nccc(-c2c(-c3ccc(F)c(OCc4ccc(F)cc4)c3)nc3sccn23)n1` was tested. Which growth did it give?
**A.** -37.2% (active)

**Q.** With `CN(C)[C@@H]1C(=O)C(C(=O)NCc2nc3[nH]cnc(=S)c3[nH]2)=C(O)[C@@]2(O)C(=O)C3=C(O)c4c(O)cccc4[C@@](C)(O)[C@H]3C[C@@H]12` as the compound, how does the growth read?
**A.** 81.2%

**Q.** How did the growth turn out when `O=C(Nc1nc(-c2ccccc2)nc2c1sc(=S)n2-c1ccccc1)C(F)(F)F` was run?
**A.** 105%

**Q.** `COc1ccc2c(c1)NC(=O)CN2c1nc(NC2CC2)nc2ccccc12` was tested. Which growth did it give?
**A.** 8.4% (active)

**Q.** For `NS(=O)(=O)c1cc(C2(O)NC(=O)c3ccccc32)ccc1Cl` (stereo not given), which growth is on record?
**A.** 102%

**Q.** `CNc1nc2c(s1)C(c1cccc(F)c1)CC(=O)N2` (stereo not given) was tested. Which growth did it give?
**A.** 98%

**Q.** With `COc1cc(OC)cc(-c2cncn2-c2ccc(-c3nc4cc(OC)cc(OC)c4s3)cc2)c1` as the compound, how does the growth read?
**A.** 4% (active)

**Q.** For `O=c1ccc2nc(-c3ccccc3)nn(-c3ccccn3)c-2c1`, which growth is on record?
**A.** -65.2% (active)

**Q.** `Cc1ccc(-c2c3c(N)nc(-c4ccncc4)nc3nc3c2c(C)nn3-c2ccccc2)cc1` was tested. Which growth did it give?
**A.** 43.6%

**Q.** How did the growth turn out when `Cc1ccc(Nc2oc(-c3ccccc3)nc2[P+](c2ccccc2)(c2ccccc2)c2ccccc2)cc1` was run?
**A.** -77.1% (active)

**Q.** How did the growth turn out when `C=C1c2c(C)nn(-c3ccc(N)cc3)c2N(C)C23CC1C1(C)c4c(C)nn(-c5ccc(N)cc5)c4N(C)C(C)(CC12)C3` (stereo not given) was run?
**A.** 59.5%

**Q.** `CNC(=O)c1cccc(Cn2nc(C)c(NC(=O)c3ccc(COc4ccc(C(F)(F)F)cc4C)cc3)c2C)c1` was tested. Which growth did it give?
**A.** -6.26% (active)

**Q.** For `O=C1NCC(=O)N(Cc2ccco2)[C@H]1Cc1ccccc1`, which growth is on record?
**A.** 114%

**Q.** With `COc1ccc(-c2[nH]ncc2Nc2cc(OC)c(OC)c(OC)c2)cc1` as the compound, how does the growth read?
**A.** 21.7%

**Q.** With `CCCCCc1ccc(S(=O)(=O)N(C(C)=O)c2cccc(-c3csc(N(CCN4CCN(C)CC4)C(C)=O)n3)c2)cc1` as the compound, how does the growth read?
**A.** -10.9% (active)

**Q.** For `COC(=O)C1(C)Cc2cc(OC(C)=O)c(OC(C)=O)cc2N1` (stereo not given), which growth is on record?
**A.** -3.93% (active)

**Q.** `CN(C)c1ccc(N=Cc2ccc(N3CCOCC3)cc2)cc1` was tested. Which growth did it give?
**A.** 57.5%

**Q.** Which growth does the source give for `Cn1c2nc3ccccc3c-2nc2ccccc21` here?
**A.** 75.4%

**Q.** `CCC(C)(C)C1CCC(O)CC1` (stereo not given) was tested. Which growth did it give?
**A.** 104%

**Q.** Which growth does the source give for `CSc1nnc2c(=O)n(C)c(=O)n(C)c2n1` here?
**A.** 108%

**Q.** `CCCCCCCCN(CCO)CCCCCCCC` was tested. Which growth did it give?
**A.** 98.7%

**Q.** With `Cc1cc(C)c2c(N)c3cccc(C)c3nc2n1` as the compound, how does the growth read?
**A.** -54.4% (active)

**Q.** Which growth does the source give for `C=C(C)[C@@H]1CC[C@]2(C(=O)NCCCCCCN(CCCN)CCCN)CC[C@]3(C)[C@H](CC[C@@H]4[C@@]5(C)CC[C@H](OCCCN)C(C)(C)[C@@H]5CC[C@]43C)[C@@H]12` here?
**A.** 21.2% [100 µM]

**Q.** `COc1cc(/C=N/NC(=O)c2ccc(-n3cc(-c4ccccc4)nn3)cc2)cc(OC)c1OC` was tested. Which growth did it give?
**A.** 31.6%

**Q.** Which growth does the source give for `O=C(Cn1cc(-c2ccccc2)nn1)Nc1nc(-c2ccc(Cl)cc2)cs1` here?
**A.** 92.6%
